Only some compounds are listed: those with a hit (about 3.4% of all), similar ones and a draw of the others.
ERb coact inh: blocks coactivator binding to human estrogen receptor beta; Q92731; TR-FRET ER-beta LBD / SRC1-Cy5 peptide binding; receptor agonist-loaded with 1 µM estradiol; inhibition, % at 25.6 µM; 1.3% of 86,000 active; AID 633;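 active means compounds whose percent inhibition of the receptor-coactivator binding signal exceeds about 50% in the single-dose screen, limit read from the data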
FAK blocker: inhibitors of human focal adhesion kinase; Q05397; 0.84% of 97,000 active; biochemical FAK kinase activity assay; inhibition, %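 (tested at 7 µM)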; in the data active means inhibition above about 19%
Target sequence (Q05397 whole entry, looked up): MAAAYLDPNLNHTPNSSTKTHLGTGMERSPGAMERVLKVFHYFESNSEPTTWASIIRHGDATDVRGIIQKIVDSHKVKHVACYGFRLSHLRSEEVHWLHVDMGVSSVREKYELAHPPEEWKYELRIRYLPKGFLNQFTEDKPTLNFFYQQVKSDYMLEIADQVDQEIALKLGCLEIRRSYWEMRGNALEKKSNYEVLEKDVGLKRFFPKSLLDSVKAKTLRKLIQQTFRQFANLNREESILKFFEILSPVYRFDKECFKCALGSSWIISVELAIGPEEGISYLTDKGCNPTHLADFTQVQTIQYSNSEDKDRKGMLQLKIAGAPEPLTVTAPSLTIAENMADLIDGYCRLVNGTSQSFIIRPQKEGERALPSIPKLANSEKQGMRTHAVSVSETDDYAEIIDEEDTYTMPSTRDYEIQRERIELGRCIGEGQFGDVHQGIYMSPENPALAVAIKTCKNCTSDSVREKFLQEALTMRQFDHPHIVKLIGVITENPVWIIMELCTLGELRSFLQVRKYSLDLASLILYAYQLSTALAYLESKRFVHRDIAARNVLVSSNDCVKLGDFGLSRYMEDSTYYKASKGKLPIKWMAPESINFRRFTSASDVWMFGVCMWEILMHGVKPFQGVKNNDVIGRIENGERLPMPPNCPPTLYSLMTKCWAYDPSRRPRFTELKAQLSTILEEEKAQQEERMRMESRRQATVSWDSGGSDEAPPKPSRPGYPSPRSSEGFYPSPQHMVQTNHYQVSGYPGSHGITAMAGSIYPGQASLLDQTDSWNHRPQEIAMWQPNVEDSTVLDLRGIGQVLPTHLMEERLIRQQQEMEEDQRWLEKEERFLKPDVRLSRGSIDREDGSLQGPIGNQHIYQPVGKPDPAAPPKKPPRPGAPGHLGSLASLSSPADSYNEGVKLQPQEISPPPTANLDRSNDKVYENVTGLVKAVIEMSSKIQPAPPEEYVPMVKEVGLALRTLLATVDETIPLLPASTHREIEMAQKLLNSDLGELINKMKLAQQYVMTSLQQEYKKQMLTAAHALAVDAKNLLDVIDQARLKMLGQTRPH
LYP inh 2: blocks human PTPN22 phosphatase activity. Q9Y2R2. recombinant LYP catalytic domain, DiFMUP fluorescence. inhibition, % at 2 µM. 0.21% of 96,000 active. AID 640;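 active means inhibition at 2 µM at or above a set limit, the screen mean plus 3 SD, cut at about 24% in these data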
PTPN22 act: LYP (human) phosphatase activation; recombinant LYP, DiFMUP fluorescence; 0 = plate median, 100 = signal doubled; Q9Y2R2; 0.11% of 96,000 active; activation, % at 2 µM; AID 697;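 active means activation at 2 µM above a set limit, the mean plus 5 SD, cut at about 37% in these data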
ERa coact pot: ER-alpha (human) coactivator binding potentiation | TR-FRET ERalpha-LBD/SRC-Cy5 coactivator binding, 2 h; 100 = basal binding, no effect | coactivator binding (% of control), % at 25.6 µM | 1.3% of 86,000 active | AID 639 | P03372; in the data active means activity above about 200%;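 further: binding measured in presence of low estradiol as agonist stimulus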
ERa coact inh: ER-alpha (human) coactivator binding inhibition; P03372; TR-FRET ER-alpha LBD / SRC-1 peptide, estradiol-bound; inhibition, % at 25.6 µM; 1.7% of 86,000 active; in the data active means inhibition above about 50%
Hits are given with their value; i = inactive; nt = no result shown; [ ] = another dose, or the depositor's remark.

SMILES	ERb coact inh	FAK blocker	LYP inh 2	PTPN22 act	ERa coact pot	ERa coact inh
Cc1ccc(C(c2nnnn2CC2CCCO2)N2CCN(c3cccc(C)c3C)CC2)cc1 (configuration not stated)	i	i	i	i	i	i
COC(=O)c1ccc(-n2nnnc2SCC(=O)Nc2ccccc2OC)cc1	i	i	i	i	i	58[fluorescence artefact?]
COCCNC(=O)C(c1ccc(C)o1)N(C(=O)c1snc(C(N)=O)c1N)c1ccc(C)cc1 (configuration not stated)	i	i	i	i	i	i
O=C(CSc1nc2ccccc2c2nc3ccccc3n12)NCc1ccco1	i	i	30	i	i	74[fluorescence artefact?]
Cn1c(SCC(=O)NCc2ccco2)nc2ccccc2c1=O	i	i	i	i	i	i
Cn1cc(NC(=O)c2cc(NC(=O)c3cc(NC=O)cn3C)cn2C)cc1C(=O)NCCC(=N)N	71	nt	nt	nt	i	61
COc1ccc(-c2c3c(nc4sc(C(=O)Nc5cc(C)on5)c(N)c24)CCC3)cc1	i	i	i	i	i	i
CCC1(C)Cc2c(sc3nnn(Cc4ccccc4Cl)c(=O)c23)CO1 (configuration not stated)	nt	i	i	i	nt	nt
COc1ccc(C2N(S(=O)(=O)c3ccccc3)CCN2S(=O)(=O)c2ccc(C)cc2)cc1 (configuration not stated)	i	i	i	i	i	i
Cc1ccc(-c2csc(NC(=O)c3cccc(S(=O)(=O)N4CCN(C)CC4)c3)n2)cc1	i	nt	nt	nt	i	i
Cc1noc(C)c1CSc1nc2ccccc2n1CCc1ccccc1	i	i	i	i	i	i
CC12C(=O)N(Cc3ccco3)C(=O)C1C1c3ccccc3C2c2ccccc21 (configuration not stated)	55.2[fluorescence artefact?]	i	i	i	i	i
CCOc1ccccc1NC(=O)C1CCCN(S(=O)(=O)c2cccc3cccnc23)C1 (configuration not stated)	i	i	i	i	i	i
O=c1cc(CN2CCN(Cc3ccccc3)CC2)c2cc(Cl)ccc2o1	60.0[fluorescence artefact?]	i	i	i	i	i
Cc1ccc(C)c(NS(=O)(=O)c2c(C)ccc3nsnc23)c1	i	i	i	i	i	i
N#CCCS(=O)(=O)c1nnnn1-c1ccccc1	58	i	i	i	i	61
COc1ccc(NC2CS(=O)(=O)CC2NCc2ccccc2)cc1 (configuration not stated)	i	i	i	i	i	i
O=c1cc(CN2CCN(c3ccccc3)CC2)c2cc(O)c(-c3ccccc3)cc2o1	i	i	i	i	i	79.0[fluorescence artefact?]
COc1ccc(-c2cc(=O)oc3cc4occ(C)c4cc23)cc1	nt	i	i	i	nt	nt
COc1ccc(C2c3sc(=O)[nH]c3SC3C4CCC(C4)C23)cc1OC (configuration not stated)	i	i	i	i	i	i
O=C(c1cccs1)c1no[n+]([O-])c1C(=O)c1cccs1	nt	i	91.5	i	nt	nt
CCC(C)n1c(C)nc2c(c1=O)c1nc3ccccc3nc1n2-c1ccc2c(c1)OCCO2 (configuration not stated)	i	nt	nt	nt	256[fluorescence artefact?]	i
Cc1cccc(C(C)Nc2ccc([N+](=O)[O-])cn2)c1 (configuration not stated)	nt	i	i	i	nt	nt
Cc1cc(C)c(NC(=O)c2cc3c(nc4sccn43)s2)c(C)c1	55[fluorescence artefact?]	i	i	i	i	86[fluorescence artefact?]
Cc1nnc(NC(=O)c2ccccc2Br)s1	i	i	i	i	i	i
SMILES	ERb coact inh	FAK blocker	LYP inh 2	PTPN22 act	ERa coact pot	ERa coact inh
CCc1nc2ccccc2c(=O)n1NC(=O)c1c(O)c2ccccc2[nH]c1=O	i	nt	nt	nt	273	i
COc1ccc(C2=NN(C(=O)c3cccc([N+](=O)[O-])c3)C(c3cccc([N+](=O)[O-])c3)C2)cc1 (configuration not stated)	nt	i	i	i	nt	nt
COc1cccc(OC)c1-c1nn2c(-c3cc(-c4ccccc4)n[nH]3)nnc2s1	nt	i	38	i	nt	nt
Cc1cc(C)n2nc(SCc3cc(=O)oc4cc(O)ccc34)nc2n1	62[fluorescence artefact?]	i	29	i	i	58
O=C(Nc1ccccc1)c1ccc(NC2CCCCC2)c(S(=O)(=O)N2CCOCC2)c1	i	i	i	i	i	i
C=CCn1c(O)c(C(CC)=NCc2cccnc2)c(=O)[nH]c1=O	50	i	i	i	i	i
COc1ccc(S(=O)(=O)N/N=C(/C)c2cccc(NC(=O)c3ccccc3Cl)c2)cc1	nt	i	i	i	nt	nt
NC(=O)c1c(NC(=O)c2cccs2)sc2c1CCCCCC2	i	nt	nt	nt	i	60
O=C1Nc2ccc(Br)cc2C1=Nc1ccc(-c2nnc3n2CCCCC3)cc1	i	i	i	i	i	i
CCC(=O)Nc1ccc2nc(SCC(=O)N3CCCC3)sc2c1	i	i	i	i	i	i
Cc1ccc(C(C)C)c(OCC(O)CN2CCOCC2)c1 (configuration not stated)	i	i	i	i	i	i
O=C(Nc1ccccc1)c1ccc(N2CCN(c3ccccn3)CC2)c(S(=O)(=O)N2CCOCC2)c1	i	i	i	i	340[fluorescence artefact?]	i
Cc1cccc(NC(=O)CSc2nnc(-c3ccco3)c(-c3ccco3)n2)c1C	76.8[fluorescence artefact?]	i	i	i	i	73.6[fluorescence artefact?]
O=C1NC(c2ccc(Br)cc2)Nc2sc3c(c21)CCC3 (configuration not stated)	63.7	i	i	i	i	50.6
Cc1nn(Cc2ccccc2)c2c1C(c1cccc(Cl)c1)C(C#N)=C(N)O2 (configuration not stated)	i	i	i	i	i	i
COc1ccc(C(=O)NCC(=O)OCc2cccc(Br)c2)cc1	nt	i	i	i	nt	nt
COc1cccc(N2CCN(Cc3coc4c(Cl)cc(Cl)cc4c3=O)CC2)c1	i	nt	nt	nt	i	i
CCCCc1cc(=O)oc2cc(OCC(=O)N3CCc4ccccc43)ccc12	i	i	i	i	200.4	i
O=C(O)C1CCCCC1C(=O)NCCCCc1ccccc1 (configuration not stated)	i	i	i	i	i	i
Nc1nnnn1/N=C/c1ccccc1C(F)(F)F	i	i	69	i	i	i
CCCC1(C(=O)OC)NC(c2cccc(F)c2)C2C(=O)N(CC)C(=O)C21 (configuration not stated)	i	nt	nt	nt	i	i
CSCCC1(C(=O)O)NC(c2ccccc2O)C2C(=O)N(C(C)C)C(=O)C21 (configuration not stated)	i	i	i	i	i	84[fluorescence artefact?]
N#Cc1cc2cc3c(cc2nc1SCC(=O)OC1CCCCC1)OCO3	i	i	i	i	231[fluorescence artefact?]	i
Cc1ccc(CC2CC(=O)N(c3cc(C)on3)C2=O)cc1 (configuration not stated)	i	i	nt	nt	201.3[fluorescence artefact?]	i
CCN(CC)c1ccc(-c2nn3c(-c4ccccc4OC)nnc3s2)cc1	i	i	i	i	366	i
CN(C)S(=O)(=O)c1ccc2c(c1)c(=O)c(C(=O)NCCCN1CCCCCC1)cn2C	i	i	i	i	i	62.1[fluorescence artefact?]
O=C(NCc1ccco1)C1CN(S(=O)(=O)c2ccccc2)CCN1S(=O)(=O)c1ccccc1 (configuration not stated)	i	i	i	i	i	i
C[C@]12CC[C@@H]3c4ccc(OC(=O)c5ccccc5)cc4CC[C@H]3[C@@H]1CC[C@@H]2O	i	nt	nt	nt	298.5	i
NC(=O)c1cccc2c1C(=O)N(C1CCCCC1)C2	53	i	i	i	i	53[fluorescence artefact?]
COc1ccc(OCc2nn3c(-c4ccco4)nnc3s2)cc1	i	i	i	i	i	i
